# Screening results from PubChem BioAssay.
# FMDV antiviral = blocks foot and mouth disease virus | FMDV antiviral cell-based qHTS | Potency, µM (titrated, usually from 57.9 µM), for the others: at the highest dose activity change, negative = inhibition, usual class: inhibitors | hit rate 1.2% among 410,000; calls by dose curve; tested in HEK293T cells; further: read-out not given here; potency means the concentration at half of the fitted maximal effect; on the % scale 0 is the no-effect control and ±100 the full control effect; nearly all actives have a fitted effect of over 45% in size
# MARV entry inh = blocks Marburg virus binding to or entry into cells; Marburg virus pseudotyped entry inhibition, cell reporter; Potency, µM (top dose mostly 37.8 µM), without a hit: at the highest dose activity change, negative = inhibition, most hits filed as inhibitors; hit rate 1.8% among 300,000; AID 540276; calls by dose curve; tested in HEK293 cells; further: potency means the concentration at half of the fitted maximal effect; on the % scale 0 is the no-effect control and ±100 the full control effect
# HCV inh = inhibitors of hepatitis C virus infection; Potency, µM (top dose mostly 41.8 µM), for inactives: top-dose activity change, negative = inhibition, most hits filed as inhibitors; AID 651820; Huh7.5.1 HCVcc-Cre infection, luciferase reporter, 44 h; hit rate 3.4% among 340,000; active means well fitted inhibition curve with a large enough effect; inconclusive means small, poorly fitted or top-dose-only effect, or another doubt; inactive means no such curve, though single readings can be large or run the other way; further: potency means the concentration at half of the fitted maximal effect; on the % scale 0 is the no-effect control and ±100 the full control effect
#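 Seed cells (1,000/well) for 4 h; treat with compound and infect with HCVcc-Cre, moi about 0.5. Incubate 44 h, then detect luciferase activity.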
# HCMV inh = inhibitors of human cytomegalovirus; activity change, negative = inhibition, % at 57.5 µM; hit rate 4.5% among 410,000; AID 1259415; HFF cells, HCMV-luciferase reporter, 72 h; hits give low values; in the data active means activity change below about -60%; inconclusive means no clear call, values can overlap the other calls; inactive means above about -39%; further: on the % scale 0 is the no-effect control and ±100 the full control effect
#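 Luciferase read-out from HCMV-luciferase-infected HFFs (MOI 1 PFU/cell) 72 h post infection at 37C; compounds added after 16 h cell attachment; activity normalized between buffer-only basal and Salinomycin (10uM) inhibitor controls.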
# SARS PLP yeast = SARS-CoV PLP inhibition in yeast. Potency, µM (doses to about 32.9 µM), for inactives: at the top dose activity, positive = growth rescue, most hits filed as activators. AID 485353. hit rate 0.19% among 330,000. S. cerevisiae expressing SARS-CoV PLpro, growth rescue; calls by dose curve; further: potency means the concentration at half of the fitted maximal effect; 0% is about no effect; nearly all actives have a fitted effect of over 55% in size
# Lassa entry inh = inhibitors of Lassa virus binding or cell entry; Lassa virus pseudotype entry inhibition, cell reporter; Potency, µM (top dose mostly 37.9 µM), for inactives: top-dose activity change, negative = inhibition, hits mostly inhibitors; hit rate 1.2% among 300,000; AID 540256; calls by dose curve; tested in HEK293 cells; further: potency means the concentration at half of the fitted maximal effect; on the % scale 0 is the no-effect control and ±100 the full control effect; nearly all actives have a fitted effect of over 50% in size
# Numbers without * were called inactive; ? = inconclusive; nt = no result given; ! = a repeat was not active; [ ] = dose if it differs, or a comment. The list is not random: actives were taken first. Their share in the collection is about 8%.
SMILES,FMDV antiviral,MARV entry inh,HCV inh,HCMV inh,SARS PLP yeast,Lassa entry inh
CC1(C(=O)N2CCN(c3ccc([N+](=O)[O-])cc3)CC2)CC1(Cl)Cl (centres undefined),20µM*,nt,11µM*,?,2%,nt
COc1ccc(C(=O)Nc2cc(C)on2)c(OC)c1,52%,nt,5%,112,8%,nt
CCCC(Oc1ccc(Br)cc1)c1nc2c3cc(OC)c(OC)cc3nc(=S)n2[nH]1 (centres undefined),11%,?,?,-86*,-1%,-18%
CC[C@]12CCCN3CCc4c(n(c5ccccc45)C(=O)C1)[C@@H]32,-25%,nt,6.3µM*,47,nt,nt
N#Cc1cc2c(OCC(O)CN3CCN(C(c4ccccc4)c4ccccc4)CC3)cccc2[nH]1 (centres undefined),-3%,nt,nt,nt,nt,nt
COc1ccc(CC(=O)NCc2nc3cccnc3n2Cc2ccc(C)cc2)cc1OC,-9%,nt,nt,-27,nt,0%[46.1 µM]
CN(c1ccccc1)S(=O)(=O)c1cccc(NC(=O)Cc2n[nH]c(=O)c3ccccc23)c1,?,nt,10µM*,?,1%,nt
COc1ccc(-c2cn3c(n2)sc2cc(C(=O)NC4CCCc5ccccc54)ccc23)cc1 (centres undefined),42%,nt,nt,nt,nt,7%[46.1 µM]
CCCCn1c(N)c(C(=O)OCC2CCCO2)c2nc3ccccc3nc21 (centres undefined),-28%,-8%,?,-14,-9%,-20%
O=C(CCn1cnc2onc(-c3ccc(F)cc3)c2c1=O)N1CCN(c2cccc(Cl)c2)CC1,?,nt,nt,2,nt,-10%[46.1 µM]
CC1CC1C(=O)OCc1cc(=O)n2cc(Br)ccc2n1 (centres undefined),-12%,-1%,12%,-83*,-10%,?
O=[N+]([O-])c1cccc(NC(=S)Nc2nc(-c3ccccc3Cl)cs2)c1,-19%,?,8.9µM*,nt,-7%,?
CC(C)c1ccc2oc(-c3cccc(NC(=O)c4ccc5c(c4)OCCO5)c3)nc2c1,4%,3%[46.1 µM],nt,36,nt,3%[46.1 µM]
COc1ccc(Oc2ncc3nc(C)c(=O)n(C4CC4)c3n2)cc1,-7%,nt,nt,nt,nt,nt
CCC(C)Sc1oc(-c2ccco2)nc1S(=O)(=O)c1ccc(Cl)cc1 (centres undefined),-5%,9%[46.1 µM],nt,-16,nt,-6%[46.1 µM]
Cn1c(-c2cc(Cl)ccc2O)nc2c1c(=O)[nH]c(=O)n2Cc1ccccc1,?,2µM*,?,-5,0%,?
CCC(Oc1ccccc1)C(=O)Nc1ccc(O)c(-c2nc3cc(C)ccc3o2)c1 (centres undefined),0%,10%[46.1 µM],nt,24,nt,-3%[46.1 µM]
CCC(Oc1ccccc1)C(=O)Nc1cc(-c2ccccc2OC)nn1-c1ccccc1 (centres undefined),-20%,nt,nt,44,nt,-16%[46.1 µM]
CC(=O)Oc1cc(C)c(OC(C)=O)c2ccccc12,nt,nt,nt,-12,nt,nt
CCOc1cc2[nH]c(=O)n(Cc3ccc(C(=O)NCCCN4CCC(C)CC4)cc3)c(=O)c2cc1OCC,-9%,?,?,-64*,0%,0%
CC1(C)S[C@@H]2[C@H](NC(=O)[C@H](N)c3ccccc3)C(=O)N2[C@H]1C(=O)O,-6%,10%,-15%[8.37 µM],-60*!,-15%,-2%
C=CCn1c(SCC(=O)Nc2ccccc2OC)nnc1-c1ccccn1,?,?,7.9µM*,18,-4%,?
COc1cc(NC(=O)c2cc([N+](=O)[O-])ccc2NC(=O)CNCc2ccccn2)cc(OC)c1,?,-18%[46.1 µM],-14%,29,0%,11µM*
Cc1ccc(C(=O)NCCSC2CCCCC2)cc1S(=O)(=O)Nc1ccccc1,nt,?,?,-75*,5%,?
Cc1cccc(C)c1OCC(O)Cn1c2ccccc2c2ccccc21 (centres undefined),?,?,?,-16,-31%,2%
SMILES,FMDV antiviral,MARV entry inh,HCV inh,HCMV inh,SARS PLP yeast,Lassa entry inh
COc1cc(-c2noc(CCC(=O)Nc3cc(C)ccc3C)n2)cc(OC)c1OC,-15%,-12%[46.1 µM],nt,-17,nt,-14%[46.1 µM]
O=C(Cc1cccc2ccccc12)NCCOc1ccccc1F,-2%,1%,0%,-63*,0%,3%
Cc1sc2ncnc(N3CCC(C(=O)Nc4ccc(Br)cc4Br)CC3)c2c1C,20µM*,11µM*,?,-16,0%,?
N#Cc1cccc(NC(=O)N2CCC3(CC2)CCN(C(=O)c2ccco2)CC3)c1,10%,nt,nt,nt,nt,nt
COC(=O)c1c(-c2ccc(C)cc2)csc1NC(=O)c1c(-c2ccccc2)noc1C,nt,7%,7%,-71*,2%,nt
Cc1c(C(=O)OCCOC(C)C)[nH]c2c1C(=O)CC(c1ccco1)C2 (centres undefined),0%,?,?,nt,-14%,?
COc1ccc(N=C(NN)c2ccc3ccccc3n2)cc1,39%,?,6%,-89*,-16%,?
O=C(Nc1ccc2ccccc2c1)c1cn(-c2ccccc2)nc1-c1cccs1,0%,?,?,-60*,-2%,?
CCn1c(O)c(N=NC(=O)CNC(=O)Cc2ccccc2)c2ccccc21,-2%,0%[46.1 µM],-15%,-1,0%,10%[46.1 µM]
CCCCN=CN1c2cc(OC)ccc2-n2cccc2C1c1ccccc1 (centres undefined),nt,nt,nt,85,nt,nt
O=C(Nc1nccs1)C1CC(=O)N(c2ccccc2Cl)C1 (centres undefined),-4%,5%,14%,9,0%,6%
O=C(Nc1ccc(F)cc1)c1ccc2c(=O)n3c(nc2c1)CCCCC3,-9%,nt,?,33,-7%,4%[46.1 µM]
COc1ccc(C2CC(c3ccccc3)=NN2c2ccc(S(N)(=O)=O)cc2)cc1OC (centres undefined),0%,?,-29%,-7,1%,11µM*
CCC1CCCCN1C(=O)c1ccc2c(c1)N(Cc1cccc(Cl)c1)C(=O)c1ccccc1S2(=O)=O (centres undefined),15%,nt,nt,21,nt,?
Nc1nc(-c2ccc3ccccc3c2)cs1,45%,?,-7%,4,-6%,19%
COc1ccc(-c2cc(C(=O)Oc3ccc(C#N)cc3)no2)cc1,0%,4%[46.1 µM],nt,13,nt,7%[46.1 µM]
Cn1c(=O)oc2cc(S(=O)(=O)Nc3ccc4c(c3)OCCO4)ccc21,-20%,5%,-5%,-91*,nt,1%
CN=c1scc(-c2ccccc2F)n1/N=C(\C)c1cccnc1,-8%,?,32µM*,-12,-29%,?
COc1ccc(Cc2nc(-c3ccc(-n4cccc4)cc3)no2)cc1OC,?,nt,10µM*,?,-7%,nt
NS(=O)(=O)c1ccc(NC(=O)c2ccc(S(=O)(=O)N3CCCCCC3)cc2)cc1,-11%,-1%,-1%,-64*,3%,-6%
Cn1c(CN2CCCCC2)nc2cc(NC(=O)c3ccc(Cl)cc3)ccc21,18µM*!,21µM*,4µM*,-67*,-4%,19%[46.1 µM]
O=C1/C(=C\c2ccccc2)C[C@@]2(O)[C@H]3Cc4ccc(O)c5c4[C@@]2(CCN3CC2CC2)[C@@H]1O5,22µM*,nt,nt,nt,nt,nt
